Source: PubChem (several laboratories)
Sampled rows, rich in hits. Any-hit rate of the full collection: about 1.9%.
Vif imaging: inhibitors of HIV Vif. HEK293T cells, Vif self-association by quenched fluorescence, imaging, 24 h. inhibition, % at 7.49 µM. hit rate 0.35% among 340,000. AID 602346; in the data active = inhibition above about 50%, passing the limit was not always enough
Bfl-1 A1 inh: inhibitors of the anti-apoptotic protein A1, read as caspase activation; MEF A1-2A-BIM cells, Caspase-Glo 3/7 luminescence, 3 h; percent of clofoctol response, vehicle zero; caspase activation, % (no concentration beside the values); hit rate 0.066% among 330,000;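 active = over half of replicate activation scores above 10%, or exactly half above 10 with the replicate mean above 10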
dFosB activator: activators of mouse delta FosB homodimer | P13346 | purified delta FosB, TAMRA-CDK5 oligo fluorescence polarization; percent of positive-control signal above neutral wells | activation, % at 25 µM | hit rate 0.99% among 340,000;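 active = mean activation above about 17%, with every replicate also reaching it, limit read from the data, passing the limit was not always enough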
Target sequence (P13346 whole entry, looked up): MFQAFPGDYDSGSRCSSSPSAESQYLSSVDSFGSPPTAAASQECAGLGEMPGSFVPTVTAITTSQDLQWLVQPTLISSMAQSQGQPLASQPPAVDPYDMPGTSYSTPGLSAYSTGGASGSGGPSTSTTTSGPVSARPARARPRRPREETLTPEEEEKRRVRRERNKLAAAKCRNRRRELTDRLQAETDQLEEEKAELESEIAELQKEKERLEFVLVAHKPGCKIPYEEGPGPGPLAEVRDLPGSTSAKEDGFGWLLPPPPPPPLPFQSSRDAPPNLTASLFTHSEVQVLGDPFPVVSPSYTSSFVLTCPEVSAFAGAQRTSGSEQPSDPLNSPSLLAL
GSIS activator: primary screen for activators of insulin secretion dependent on glucose, INS-1E cells, GLuc reporter luminescence | activation, % at 16.6 µM | INS-1E GLuc reporter insulin secretion, 2-3 h | hit rate 0.61% among 370,000 | AID 743287;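 active = lowest replicate activation of at least 40%, so every replicate reaches that level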
Neddyl block: blocks human cullin neddylation. inhibition, % at 25 µM. P61081+Q13564. TR-FRET cullin neddylation, biochemical. hit rate 0.58% among 360,000. AID 651699; in the data active = inhibition above about 36%
Neddyl inh conf: cullin neddylation inhibition, confirmation; hit rate 13% among 1,800; calls only at 25 µM; shares compounds with Neddyl block; TR-FRET cullin neddylation biochemical assay; in the data active = inhibition above about 40%;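 note: neddylation substrate is the cullin 1 ring ligase complex with SKP2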
A number is an active result; n = inactive; x = no result given; + = active, no number.

SMILES	Vif imaging	Bfl-1 A1 inh	dFosB activator	GSIS activator	Neddyl block	Neddyl inh conf
Cc1cccc(NS(=O)(=O)c2cccs2)n1	x	n	n	n	39.9	n
C[C@@H]1CCCCO[C@@H](CN(C)C(=O)c2ccccc2)[C@@H](C)CN([C@@H](C)CO)C(=O)c2cc(NC(=O)c3ccccc3)ccc2O1	x	x	x	n	x	x
C[C@@H]1CCCCO[C@@H](CN(C)C(=O)Nc2ccc(F)cc2)[C@H](C)CN([C@@H](C)CO)C(=O)c2cc(NC(=O)CCCN(C)C)ccc2O1	x	x	x	n	x	x
O=c1[nH]nc(-c2ccccc2)c2ccccc12	n	n	n	66	n	x
COc1ccc(NC(=O)N(C)C[C@@H]2Oc3c(NC(=O)c4cc(C)nn4C)cccc3C(=O)N([C@H](C)CO)C[C@@H]2C)cc1	x	x	x	n	x	x
Nc1ccccc1SCC(=O)Nc1ccc(N2CCOCC2)cc1	57	n	n	x	n	x
COc1ccc(C2=Cc3ccccc3C(CC(=O)C3CC3)N2c2ccc(-c3cc(OC)c(OC)c(OC)c3)cc2)cc1 (stereo not drawn)	x	x	x	n	41.7	n
C[C@H](CO)N1C[C@H](C)[C@H](CN(C)Cc2ccc(C(=O)O)cc2)OCCCC[C@H](C)Oc2ccc(NC(=O)Nc3ccc4c(c3)OCO4)cc2C1=O	x	x	x	n	x	x
O=C(N/N=C\c1cn(-c2ccccc2)nc1-c1ccccc1)c1ccc(Br)o1	n	n	n	x	n	x
COc1cccc(-c2ccc3c(N)c(C(=O)NC4CC4)sc3n2)c1	n	n	n	n	37.5	x
N#C/C(=C\c1c(N2CCCCCC2)nc2ccccn2c1=O)C(N)=O	n	n	n	40	n	x
Cc1cccn2c(=O)c3cc(C(=O)N4CCCC(C)C4)sc3nc12 (stereo not drawn)	n	n	n	n	54	n
CCN1CCc2nc3sc(C(=O)Nc4cccnc4Cl)c(N)c3cc2C1	n	x	n	n	40	n
C[C@@H]1CN([C@H](C)CO)C(=O)c2cc(C#C[C@@H](C)O)cnc2O[C@H]1CN(C)Cc1ccccn1	x	x	x	n	x	x
CCC1CCCCN1C(=O)c1cc2c(=O)n3cccc(C)c3nc2s1 (stereo not drawn)	n	n	n	x	56	n
Cc1cccc(O)c1C	n	x	n	n	n	x
COC(=O)C1=C(C)N(C)C(=NCc2cccc(C(F)(F)F)c2)NC1c1ccccc1 (stereo not drawn)	x	x	x	n	x	x
Cc1ccc(Cn2c(=N)c(S(=O)(=O)c3ccc(Br)cc3)cc3c(=O)n4ccccc4nc32)cc1	53	n	n	x	n	x
O=C(Nc1ccc([N+](=O)[O-])cc1)N1CCCCCC1	n	n	n	n	n	x
COc1ccc(-c2csc(N3CCN(c4cc5c(cc4Cl)nc(-c4ccncc4)n5CCOCCO)CC3)n2)cc1	n	n	n	n	41.5	n
CC(C)(C)[S@@](=O)N1Cc2cc(C(=O)N3CCc4ccccc4C3)nc(-c3cccc(-c4ccncc4)c3)c2[C@H]1CCO	x	x	x	n	x	x
CCCOC(=O)Nc1ccc(S(=O)(=O)Nc2ncccn2)cc1	n	n	n	54	n	x
COc1ccccc1NC(=S)N/N=C1\CC(C)(C)Oc2ccc(O)cc21	n	n	n	n	39.6	n
O=C(c1ccc(F)cc1)N1CC2(C1)[C@H](c1ccccc1)[C@H](CO)N2Cc1ccccn1	x	x	x	n	x	x
Cc1ccc(NC(=O)c2cc(-c3ccc(C)c(C)c3O)n[nH]2)cc1C	n	n	23	n	n	x
SMILES	Vif imaging	Bfl-1 A1 inh	dFosB activator	GSIS activator	Neddyl block	Neddyl inh conf
CC(=O)NC(=S)c1c(N)n(Cc2ccccc2)c(=O)n(C)c1=O	x	n	x	x	x	x
COC(=O)C1=C(C)N(Cc2cccc(C(F)(F)F)c2)C(=NCC2CC2)NC1c1ccc(F)cc1 (stereo not drawn)	x	x	x	n	x	x
CC(C)c1ccc(/C=C/C2=NNC(=O)CC2)cc1	n	n	n	n	n	x
CO[C@@H]1CN(C)C(=O)c2ccc(NC(=O)c3nc4ccccc4s3)cc2OC[C@@H](C)NC[C@@H]1C	x	x	x	n	x	x
CSc1nc2n(n1)C(c1cccs1)C1=C(CCCC1=O)N2 (stereo not drawn)	n	n	n	n	42.1	n
CCCNc1c(NS(=O)(=O)c2ccc(Br)cc2)c(=O)oc2ccccc12	n	n	46	n	n	x
O=C(c1cccs1)N1CCC2(O)CCCCC2C1c1ccc(F)cc1 (stereo not drawn)	n	n	n	54	n	x
O=C(N[C@H]1CC[C@H](CC(=O)N2CCCCC2)O[C@@H]1CO)c1ccc2c(c1)OCO2	x	x	x	n	x	x
COc1ccc(CCNC(=O)COC(=O)CCC(=O)c2ccc(F)cc2)cc1OC	n	n	n	87	n	x
O=C(Nc1cc(Cl)cc(Cl)c1)N[C@H]1CC[C@H](CCNS(=O)(=O)c2cccc(F)c2)O[C@@H]1CO	x	x	x	n	x	x
O=C(CCN1C(=O)S/C(=C/c2ccccc2)C1=O)Nc1ccc(O)c(C(=O)O)c1	n	n	n	n	44	n
Cc1ccccc1Nc1nc(Nc2ccccc2C)nc(SC2=NCCS2)n1	n	n	n	n	n	x
Cc1c(C)c2c(OCC(=O)NCC(=O)NCC(=O)O)cc3c(c2oc1=O)CCC(C)(C)O3	n	n	n	n	x	x
CC1(C)Cc2c(sc(NC(=O)c3ccc4c(c3)OCCO4)c2C(N)=O)C(C)(C)N1	n	n	n	n	39.8	n
CCCCC(=O)OCC(=O)N1N=C(c2c[nH]c3ccccc23)C(O)C1c1ccc(OC)cc1 (stereo not drawn)	n	n	n	n	44.5	n
CC1=C(C#N)C(c2ccc(O)cc2)C2=C(CCCC2=O)N1 (stereo not drawn)	n	n	n	n	44	n
CCCN(CCC)CC(O)Cn1cc(/C=C/C(=O)c2ccccc2)c2ccccc21 (stereo not drawn)	n	x	n	n	n	x
CN(C)C(=O)c1ccc(-c2ccc([C@@H]3[C@H]4CN(C(=O)C5CC5)CC(=O)N4[C@H]3CO)cc2)cc1	x	x	x	n	x	x
O=C(NNC1CCN(Cc2ccccc2)CC1)c1ccccc1	n	x	n	44	n	x
O=C(c1ccc2c(c1)OCO2)N1CC2(C1)[C@@H](c1ccccc1)[C@@H](CO)N2C(=O)C1CC1	x	x	x	n	x	x
CC(C)C[C@@H](CSc1ccccc1)N1CCN(CCc2ccccc2)CCC1=O	n	n	n	x	28.8	n
Cc1cc(C)c(C)c(S(=O)(=O)N2CCC(C(=O)NNC(=O)c3ccccc3O)CC2)c1C	n	n	n	n	52	x
O=C(C[C@H]1C[C@H]2c3cc(NC(=O)Cc4ccncc4)ccc3O[C@H]2[C@@H](CO)O1)NCc1ccncc1	x	x	x	n	x	x
CC(C)NC(=O)N1C[C@H]2[C@@H](c3ccccc31)[C@@H](CO)N2C(=O)c1ccccn1	x	x	x	n	x	x
COc1ccc(C=NNC(=O)c2ccccc2NS(=O)(=O)c2cccs2)cc1O	n	n	n	n	n	x
COC(=O)C1C(O)=C(C=Nc2cccc3ccccc23)C(=O)CC1(C)C (stereo not drawn)	n	n	n	n	40	+
